Data on five compounds can be found in PubChem BioAssay (NCATS).

Assay [1] can be described thus: qHTS Assay for Lipid Storage Modulators (AID 1519; calls by dose curve; on activity change, negative = inhibition: on the % scale 0 is the no-effect control and ±100 the full control effect). The note with it: Drosophila S3 cells, BODIPY lipid droplet/cell ratio, laser cytometry, cells loaded with oleic acid. The essentials: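 Cells seeded at 5,000 per well were treated with compounds over a concentration series and loaded with oleic acid (400 uM, as added). Lipid droplet fluorescence (488 nm excitation, 500-530 nm channel) was read by laser-scanning cytometry and normalized to 20 uM Triacsin C.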

In assay [2] the target is DNA repair nuclease/redox regulator APEX1 (Homo sapiens) (UniProt P27695). As to the kind of experiment: qHTS Validation Assay for Inhibitors of the Human Apurinic/apyrimidinic Endonuclease 1 (APE1) (AID 1705;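 further: TAMRA fluorescence gain over two minutes as APE1 cuts a quenched THF abasic duplex; on the % scale 0 is the no-effect control and ±100 the full control effect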). To be noted: purified APE1 endonuclease activity, fluorescence, titration; series mostly up to 57.1 µM. The essentials: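 Substrate: 50 nM final fluorophore/quencher THF-abasic duplex. Enzyme preincubated with compounds 15 min, RT. Progress derived from fluorescence difference, third minus first kinetic read.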

The target of assay [3] is Endonuclease 4 (Escherichia coli (strain K12)) (UniProt P0A6C1). As to the kind of experiment: Counterscreen for APE1 Inhibitors: qHTS Validation Assay for Inhibitors of Endonuclease IV (AID 1708). Further: on the % scale 0 is the no-effect control and ±100 the full control effect. To be noted: E. coli endonuclease IV, DNA cleavage fluorescence; series mostly up to 57.1 µM. The essentials:
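The reaction buffer contained 50 mM Tris-HCl pH 7.5, 50 mM NaCl, 2 mM MgCl2, 1 mM DTT and 0.01% Tween-20. Incision of a 50 nM fluorophore/quencher THF substrate by 2 nM enzyme was measured kinetically.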

Assay [4] in a line: qHTS for differential inhibitors of proliferation of Plasmodium falciparum line 7G8 (AID 1815).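 Further: parasite growth measured after three days of incubation; plate controls were vehicle wells for no effect and reference inhibitor wells for full effect.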 The note with it: Plasmodium falciparum 7G8 proliferation inhibition; series mostly up to 28.7 µM.
A short description of assay [5]: qHTS for differential inhibitors of proliferation of Plasmodium falciparum line GB4 (AID 1816).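 Further: parasite growth measured after 72 h incubation; 0% = vehicle DMSO and -100% = reference inhibitor.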 The note with it: Potency: Plasmodium falciparum GB4 proliferation inhibition; series mostly up to 28.7 µM.
Assay [6] can be described thus: qHTS for differential inhibitors of proliferation of Plasmodium falciparum line 3D7 (AID 1876).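 Further: parasite growth measured after three days of culture; 0% = vehicle wells and -100% = reference inhibitor wells.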 The note with it: P. falciparum 3D7 proliferation inhibition; series mostly up to 28.7 µM.
Assay [7] in a line: qHTS for differential inhibitors of proliferation of Plasmodium falciparum line D10 (AID 1877).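 Further: parasites grown with compound for 72 h before DNA staining; plate controls were vehicle wells for no effect and reference inhibitor wells for full effect.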 To be noted: series mostly up to 28.7 µM.
The nature of assay [8]: qHTS for differential inhibitors of proliferation of Plasmodium falciparum line Dd2 (AID 1882).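 Further: compound exposure of 72 h on infected erythrocytes; plate controls were DMSO vehicle for no effect and 0.29 µM artemisinin for full effect; nearly all actives have a fitted effect of over 65% in size.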 To be noted: Potency: Plasmodium falciparum Dd2 proliferation inhibition; series mostly up to 28.7 µM. The essentials: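 RBC culture, 0.3% parasitemia / 2.5% Hct final; cpd added by pin tool in DMSO; 72 h, 37 C, 5% CO2; lysis buffer + SYBR Green I, o/n RT dark; FI 485/535; norm. to artemisinin 0.29 uM and DMSO.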

Assay [9] is described as follows: qHTS for differential inhibitors of proliferation of Plasmodium falciparum line W2 (AID 1883).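 Further: parasites grown with compound for 72 h before lysis and staining; 0% = vehicle wells and -100% = control inhibitor wells.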 To be noted: Potency: Plasmodium falciparum W2 proliferation inhibition; series mostly up to 28.7 µM.
The nature of assay [10]: qHTS for differential inhibitors of proliferation of Plasmodium falciparum line HB3 (AID 1886).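 Further: parasites grown with compound for 72 h before SYBR Green readout; plate controls were vehicle for no effect and reference inhibitor for full effect.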 The note with it: Potency: Plasmodium falciparum HB3 proliferation inhibition; series mostly up to 28.7 µM.
The nature of assay [11]: qHTS Assay for Modulators of Human Peripheral Myelin Protein 22 (PMP22) Expression/Activity (AID 1967; active means well fitted curve in the direction sought with a large enough effect in the signal ratio; the % refers to the signal ratio;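 further: 0% = untreated cells and 100% end not stated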). The note with it: Cell-based PMP22 reporter, dual-color luciferase ratio, 0% = compound-free control cells, mouse Pmp22 promoter in mouse Schwann cells; series mostly up to 115 µM. The procedure, abridged:
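Engineered MSC80 cells, Pmp22-promoter green and EF-alpha red luciferase reporters; 24h compound treatment at 37 °C. Concentration-response fits on green, red and ratio signals, each overlap-corrected, with %Activity normalized to untreated wells.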

Assay [12] addresses ATP-dependent DNA helicase Q1 (Homo sapiens) (UniProt P46063). Put plainly: qHTS Validation Assay for Inhibitors of RecQ-Like Dna Helicase 1 (RECQ1) (AID 2353).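 Further: plate controls were DMSO vehicle for no effect and enzyme-free control for full effect.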 To be noted: recombinant RECQ1 helicase DNA unwinding assay; series mostly up to 25.6 µM. The procedure, abridged:
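RECQ1T1 50 nM; forked duplex (20 bp + 30-nt ss tails) 200 nM, ATP 2 mM final; pH 8.0, 2 mM MgCl2, 2.5 ug/ml poly(dI-dC); 15 min compound preincubation; discontinuous kinetic read over 2 h at RT.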

The target in assay [13] is RecQ-like DNA helicase BLM (Homo sapiens) (UniProt P54132). Put plainly: qHTS Validation Assay for Inhibitors of Bloom's syndrome helicase (BLM) (AID 2364).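 Further: plate controls were DMSO vehicle for no effect and enzyme-free control for full effect.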 To be noted: BLM helicase DNA unwinding, fluorescence, in vitro; series mostly up to 57.1 µM. The essentials: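 Forked 20-bp duplex substrate (200 nM, TAMRA/BHQ-2) plus 2 mM ATP added after 15 min compound preincubation with 50 nM enzyme, pH 8.0, poly(dI-dC) 2.5 ug/ml. Strand separation followed by fluorescence (525/598 nm) over 2 h, normalized to enzyme-free and DMSO controls.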

The nature of assay [14]: Cytometric Cell-Based qHTS for Inhibitors of the mTORC1 Signaling Pathway in MEF (Tsc2-/-, p53-/-) Cells (AID 2660).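 Further: Tsc2 and p53 null MEFs carrying empty vector with compound for 24 h; percent of cells above a phospho-rpS6 to PI ratio cutoff in each well; plate controls were DMSO for no effect and rapamycin for full effect.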 To be noted: mTORC1 pathway cytometry; series mostly up to 38.3 µM. The essentials: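 Percent of cells positive for normalized phospho-S6 staining is reported, with the cutoff set from rapamycin (7.5 nM) versus DMSO wells. Tsc2-/-, p53-/- MEFs received compound for 24 hrs.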

Assay [15] is described as follows: High Content Imaging Cell-Based qHTS for Inhibitors of the mTORC1 Signaling Pathway in MEF (Tsc2-/-, p53-/-) Cells (AID 2666).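 Further: percent of cells scored positive for phospho-rpS6 Ser235/236 immunostaining by imaging.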 The note with it: at 38.3 µM (top of the series). The procedure, abridged:
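Tsc2-/-, p53-/- MEFs (empty-vector stable) grown in DMEM + 10% FBS were exposed to compounds for 24 hrs at 37 degree Celsius, fixed, and stained with Alexa-488 anti-phospho-rpS6 Ser235/236 plus Hoechst. Imaging gave the percentage of positive cells per well.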

Assay [16] in a line: High Content Imaging Cell-Based qHTS for Inhibitors of the mTORC1 Signaling Pathway in MEF Cells (AID 2667).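 Further: Tsc2-/- p53-/- MEFs stably re-expressing wild-type Tsc2 exposed 24 h; plate controls were DMSO wells for no effect and rapamycin control wells for full effect.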 To be noted: series mostly up to 38.3 µM. The essentials:
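Tsc2-/-, p53-/- MEFs stably re-expressing WT Tsc2, grown in DMEM + 10% FBS, were treated with compounds for 24 hrs at 37 degree Celsius, fixed, and stained with Alexa-488 phospho-rpS6 Ser235/236 antibody plus Hoechst; results given as % positive cells.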

A short description of assay [17]: Validation screen for small molecules that induce DNA re-replication in MCF 10A normal breast cells (AID 463097). Further: 0% is about no effect; nearly all actives have a fitted effect of over 60% in size. The note with it: MCF 10A cells, DNA re-replication phenotype imaging; series mostly up to 46.1 µM. The essentials:
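Following 48 hr compound incubation (37 C, 5% CO2), MCF 10A cells receive Hoechst for 40 min at 37 C. Nuclei are then scanned (excitation 405 nm, emission 500-530 nm) for total fluorescence intensity.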

Assay [18] in a line: qHTS Assay for Identification of Small Molecule Inducers of Hypoxia Response (AID 2120; active means well fitted curve in the direction sought with a large enough effect in the signal ratio, with a control signal flat, not every such curve was filed as active; the % refers to the signal ratio; further: 0% is about no effect). The note with it: hypoxia response reporter cells, beta-lactamase ratio readout; series mostly up to 104 µM. The essentials:
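Read-out: CCF4 FRET emission ratio 460nm/530nm (excitation 405nm), converted to %Activity, with AC50 fitted across a compound titration. ME-180 cells carried an HRE-driven beta-lactamase reporter; compound exposure 17 h, 37 degrees C.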

Setting [19] is: measured here: cell count channel max response.
Setting [20] is: measured here: lipid channel max response.

Several values for one entry are separate records, joined by “and”; a condition that tells them apart may be missing. Equal values may be shown once. Results filed as inconclusive are left out. Activity calls are given as the source filed them. Unless noted, the call rests on the fitted dose curve; in most records, active means well fitted curve in the direction sought with a large enough effect; inconclusive means small, poorly fitted or top-dose-only effect, or another doubt; inactive means no such curve, though single readings can be large; an effect the other way counts as inactive or inconclusive.

Chain of DNA repair nuclease/redox regulator APEX1 (Homo sapiens) (P27695 whole entry, looked up): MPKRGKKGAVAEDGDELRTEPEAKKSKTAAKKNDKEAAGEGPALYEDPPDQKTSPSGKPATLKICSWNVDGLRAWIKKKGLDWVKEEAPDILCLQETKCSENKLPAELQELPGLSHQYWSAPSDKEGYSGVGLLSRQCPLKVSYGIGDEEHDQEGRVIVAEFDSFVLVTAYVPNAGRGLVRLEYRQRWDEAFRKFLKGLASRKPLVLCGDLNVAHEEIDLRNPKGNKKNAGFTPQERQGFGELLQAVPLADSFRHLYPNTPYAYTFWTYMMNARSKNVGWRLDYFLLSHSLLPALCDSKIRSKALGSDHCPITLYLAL
Chain of ATP-dependent DNA helicase Q1 (Homo sapiens) (P46063 whole entry, looked up): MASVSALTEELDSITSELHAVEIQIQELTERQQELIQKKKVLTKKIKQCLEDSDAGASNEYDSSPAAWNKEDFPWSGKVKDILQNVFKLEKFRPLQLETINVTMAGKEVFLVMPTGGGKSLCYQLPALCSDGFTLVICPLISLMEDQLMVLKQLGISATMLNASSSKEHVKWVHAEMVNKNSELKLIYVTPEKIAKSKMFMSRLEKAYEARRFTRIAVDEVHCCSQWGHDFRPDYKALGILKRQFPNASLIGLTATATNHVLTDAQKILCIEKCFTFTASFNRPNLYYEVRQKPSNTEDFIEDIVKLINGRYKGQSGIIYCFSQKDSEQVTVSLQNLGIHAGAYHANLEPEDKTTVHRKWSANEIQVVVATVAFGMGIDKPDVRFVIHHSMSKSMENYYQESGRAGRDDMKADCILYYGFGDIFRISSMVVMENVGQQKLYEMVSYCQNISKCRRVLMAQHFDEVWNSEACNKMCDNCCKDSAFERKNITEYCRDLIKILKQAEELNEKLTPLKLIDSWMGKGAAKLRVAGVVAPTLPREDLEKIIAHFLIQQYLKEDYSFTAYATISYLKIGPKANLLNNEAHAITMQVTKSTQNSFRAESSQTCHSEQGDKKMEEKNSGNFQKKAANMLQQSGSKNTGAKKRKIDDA
Chain of RecQ-like DNA helicase BLM (Homo sapiens) (P54132 whole entry, looked up): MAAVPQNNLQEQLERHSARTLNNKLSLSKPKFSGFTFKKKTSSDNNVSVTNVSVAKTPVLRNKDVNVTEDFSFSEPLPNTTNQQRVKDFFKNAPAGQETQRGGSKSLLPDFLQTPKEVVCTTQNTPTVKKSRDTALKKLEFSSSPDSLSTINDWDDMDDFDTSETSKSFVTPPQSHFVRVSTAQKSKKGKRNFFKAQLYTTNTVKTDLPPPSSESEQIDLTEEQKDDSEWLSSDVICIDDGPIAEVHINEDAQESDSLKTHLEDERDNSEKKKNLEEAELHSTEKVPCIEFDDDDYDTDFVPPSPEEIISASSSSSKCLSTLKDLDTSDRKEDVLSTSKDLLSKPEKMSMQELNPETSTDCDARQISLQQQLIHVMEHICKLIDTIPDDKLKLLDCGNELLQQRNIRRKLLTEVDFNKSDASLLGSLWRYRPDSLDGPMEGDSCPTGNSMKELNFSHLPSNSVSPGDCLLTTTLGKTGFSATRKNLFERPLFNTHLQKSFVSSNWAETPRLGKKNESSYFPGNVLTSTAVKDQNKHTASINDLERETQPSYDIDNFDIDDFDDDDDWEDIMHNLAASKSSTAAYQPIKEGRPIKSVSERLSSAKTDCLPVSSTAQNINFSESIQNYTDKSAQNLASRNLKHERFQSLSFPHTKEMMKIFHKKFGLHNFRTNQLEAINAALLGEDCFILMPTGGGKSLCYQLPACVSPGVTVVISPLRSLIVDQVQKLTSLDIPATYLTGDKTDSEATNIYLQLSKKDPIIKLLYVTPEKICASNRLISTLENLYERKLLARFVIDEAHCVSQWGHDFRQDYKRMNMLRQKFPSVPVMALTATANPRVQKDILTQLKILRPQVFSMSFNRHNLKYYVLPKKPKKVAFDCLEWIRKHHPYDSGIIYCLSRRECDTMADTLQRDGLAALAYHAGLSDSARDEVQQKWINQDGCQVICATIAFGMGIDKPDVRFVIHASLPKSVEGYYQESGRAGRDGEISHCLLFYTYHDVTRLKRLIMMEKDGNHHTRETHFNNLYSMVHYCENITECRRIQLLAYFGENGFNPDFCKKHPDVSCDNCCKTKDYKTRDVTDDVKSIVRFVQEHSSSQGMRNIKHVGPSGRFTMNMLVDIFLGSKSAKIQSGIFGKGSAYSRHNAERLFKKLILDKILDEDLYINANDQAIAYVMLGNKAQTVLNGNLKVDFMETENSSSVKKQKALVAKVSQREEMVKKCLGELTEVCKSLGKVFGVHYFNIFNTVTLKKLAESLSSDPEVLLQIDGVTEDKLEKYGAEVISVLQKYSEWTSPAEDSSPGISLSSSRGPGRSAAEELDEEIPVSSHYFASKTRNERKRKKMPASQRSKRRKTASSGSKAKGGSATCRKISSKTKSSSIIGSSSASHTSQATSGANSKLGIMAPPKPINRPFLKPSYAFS

In the case of `Nc1ccc(S(=O)(=O)Nc2ccnn2-c2ccccc2)cc1`, the activity change, negative = inhibition in [1] (at 25.7 µM (top of the series)) is -1.01% (inactive); in [1] (at 57.5 µM (top of the series)), 14.1% (inactive). Besides, the max response in assay [1] (setting [19]) was -3.22% and 11.1%; in [1] (setting [20]), -3.23% and 26.2%. In addition, the outcome in assay [2], in assay [3], in assay [11], in [12], in assay [14] and in assay [15] was inactive. The outcome in assay [16] was inactive. Moreover, the Potency entry in assay [4], in [5], in assay [6], in assay [7], in assay [8] and in [9] was “inactive” each time. Moreover, the Potency result in [10], in [13] and in assay [17] was “inactive” throughout.

Take `Nc1nc2ccc(OC(F)(F)F)cc2s1`: the activity change, negative = inhibition in assay [1] (at 25.7 µM (top of the series)) was -1.29% (inactive); in assay [1] (at 57.5 µM (top of the series)), 1.85% (inactive). Moreover, the max response in [1] (setting [19]) is -7.42% and -26.5%; in [1] (setting [20]) it was -8.28% and -25.3%. Also, the result in [2], in [3], in assay [12], in assay [14], in assay [15] and in assay [16] was inactive. For the same compound, the Potency result in [4], in assay [5], in assay [6], in assay [7] and in [10] was “inactive” throughout.

With `NS(=O)(=O)c1cc2c(cc1Cl)NC=NS2(=O)=O`, the activity change, negative = inhibition in [1] (at 25.7 µM (top of the series)) is -2.79% (inactive); in assay [1] (at 57.5 µM (top of the series)), 7.25% (inactive) and -0.143% (inactive). The max response in assay [1] (setting [19]) is 3.82% and 7.17% and -12.5%; in assay [1] (setting [20]) it was 1.14% and 18.5% and -16.5%. Moreover, the result in assay [2], in [3], in [11], in assay [18], in assay [12] and in assay [14] was inactive. The compound was classed as inactive in assay [15] and in assay [16]. The Potency result in [4], in assay [5], in assay [6], in assay [7], in assay [8] and in assay [10] was “inactive” throughout. In addition, the Potency entry in assay [17] is “inactive”.

Regarding `Cc1[nH]c(=O)c(C#N)cc1-c1ccncc1`, the values for the activity change, negative = inhibition in assay [1] (at 25.7 µM (top of the series)) and in assay [1] (at 57.5 µM (top of the series)) were 2.58% (inactive) and -0.858% (inactive), respectively. Moreover, the max response in assay [1] (setting [19]) is -8.19% and -12.8%; in assay [1] (setting [20]) it was -4.74% and -14.2%. Also, the compound was classed as inactive in assay [2], in [3], in assay [12], in [14], in [15] and in assay [16]. The Potency result in assay [4], in [5], in assay [6], in assay [7], in assay [8] and in [9] was “inactive” in each case. The Potency entry in [10] and in [17] was “inactive” throughout.

`Cc1oncc1C(=O)Nc1ccc(C(F)(F)F)cc1`: the activity change, negative = inhibition was 0.243% (inactive) in assay [1] (at 25.7 µM (top of the series)); 13.4% (inactive) and -0.067% (inactive) in assay [1] (at 57.5 µM (top of the series)). For the same compound, the max response was -14.5% and 1.19% and -29.1% in assay [1] (setting [19]); -15.6% and 18.5% and -28.2% in assay [1] (setting [20]). Further, the compound was classed as inactive in assay [2], in assay [3], in [12], in assay [14], in [15] and in assay [16]. The Potency result in assay [4], in [5], in assay [7], in assay [8] and in assay [10] was “inactive” in each case.
